In PubChem BioAssay (NCI):
The panel holds about 83,000 compounds, 20% with a hit somewhere; the sample as a whole holds those more often.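 Interpretation: 100, growth as untreated; towards 0, rising growth inhibition; 0, no net growth; 0 to -100, cell death. Compounds scoring below 10 were considered active.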 Active and inactive are the calls of the source.

Test system: HL-60(TB) leukemia
Assay: NCI-60 one-dose screen, 48 h (100 = growth as untreated, 0 = no growth, -100 = all killed)
Settings: 10 µM unless noted

Row | Structure (SMILES) | growth
1 | Cc1cccc2cc(-c3cc(-c4ccccc4)nc(=S)[nH]3)c(Cl)nc12 | 58.9% (inactive)
2 | CC(C)(C)C(=O)c1c2c(c3ccc4c5ccccc5ccc4n13)C(=O)c1ccccc1C2=O | 94.2% (inactive)
3 | C=C1CCC2C3(C)COC(c4cc(F)cc(F)c4)OC3CCC2(C)C1C/C=C1/C(=O)OCC1O (stereo not drawn) | -9.61% (active)
4 | O=C(CSc1nnc(-c2c[nH]c3ccccc23)n1-c1ccccc1)c1ccc(Cl)cc1 | 88.9% (inactive)
5 | COc1ccc(-n2c(SCC(=O)NNS(=O)(=O)c3ccccc3)nc3ccc(Cl)cc3c2=O)cc1 | 107% (inactive)
6 | CC1CCCCN1CCCNC(=O)N/C(N)=N/c1nc2ccccc2s1 (stereo not drawn) | 19.5% (inactive)
7 | COc1c(B(O)O)cccc1-c1nc2ccc3cn[nH]c3c2c2c1CCCC2 | 47.6% (inactive)
8 | CCCCNc1ccc2c3c(cccc13)C(=O)N(NCC(O)COc1ccc3c(C)cc(=O)oc3c1)C2=O (stereo not drawn) | 100% (inactive)
9 | CN(C)c1nc(NCCNS(=O)(=O)c2ccc(C(=O)/C=C/c3ccc(F)cc3)cc2)nc(Nc2ccc(F)cc2)n1 | -38.7% (active)
10 | Cc1cc(Cl)ccc1NC(=O)Nc1ccc(-c2ccc3c(c2)NC(=O)/C3=C\c2ccc[nH]2)cc1 | 78.9% (inactive)
11 | COC(=O)c1cc(C(=O)C(F)(F)F)n2c3ccccc3c3ccccc3c12 | 99.5% (inactive)
12 | CC(=O)NNc1ccc2nnc(-c3ccc(Br)cc3)n2n1 | 97.5% (inactive)
13 | CC(C)(C)OC(=O)/C=C/c1cccc2c1C(=O)NC(C)(c1cc3cc(Cl)ccc3oc1=O)N2 (stereo not drawn) | -6.16% (active)
14 | COC(OC)C1=C(C)OC(N)=C(C#N)C12C(=O)Nc1ccccc12 (stereo not drawn) | 67.6% (inactive)
15 | C#CCOc1ccc(/C=N/Nc2nc(-c3ccc(F)cc3)cs2)cc1OC | 25.2% (inactive)
16 | COc1ccc(C(=O)c2cc(C(C)=O)c3c(C)cc(C)cn23)cc1 | 78% (inactive)
17 | C=CC[N+](C)(C)CCn1c2ccccc2c2nc3cc(C)c(C)cc3nc21 | 97.7% (inactive)
18 | COc1ccc(CCN2C(=O)/C(=C/c3csc(C#N)n3)SC2=S)cc1OC | -18% (active)
19 | O=c1[nH]c2ccc(Cl)cc2cc1CSc1ccc(Nc2nccc(-c3ccc(Cl)cc3)n2)cc1 | 52.4% (inactive)
20 | COc1cc2nc(SCc3ccccc3)n(-c3ccc(Cl)cc3)c(=O)c2cc1OC | 34.8% (inactive)
21 | S=C(Nc1ccccc1)Nc1ccc(OCc2nc3ccccc3[nH]2)cc1 | 20.2% (inactive)
22 | COc1ccccc1[C@H]1C(C(=O)c2ccc(O)cc2)C2(N[C@@H]1c1ccccc1)C(=O)Nc1ccc(Br)cc12 (stereo partly drawn) | 10.5% (inactive)
23 | COC(=O)C(Cc1ccc(O)c(O)c1)NC(=O)C(CSC/C=C(\C)CCCC(C)CCCC(C)CCCC(C)C)NC(C)=O (stereo not drawn) | -22.9% (active)
24 | O=C(c1ccc(Cl)cc1)C1[C@H](c2ccccc2Br)[C@@H](c2ccccc2)NC12C(=O)Nc1ccc(Br)cc12 (stereo partly drawn) | -6.61% (active)
25 | N#Cc1c(-c2ccc(Br)cc2)nc2n[nH]c(-c3ccc(Br)cc3)c2c1-c1ccc(C(F)(F)F)cc1 | -26.2% (active)
26 | COc1ccc(CCC2NCCc3c(Br)c4c(c(OC)c32)OCO4)cc1 (stereo not drawn) | -11.6% (active)
27 | CN(C)CCNC(=O)OCCCCOc1cc(O)c2c(=O)cc(-c3ccccc3)oc2c1 | -61.6% (active)
28 | COc1cc(C2CC(c3ccc(S(=O)(=O)NCCNc4nc(N(C)C)nc(N5CCOCC5)n4)cc3)=Nc3c(N)nc(N)nc3N2)cc(OC)c1OC (stereo not drawn) | 93.6% (inactive)
